Screening results from PubChem.
hcDAF12 agonist: H. contortus DAF-12 activation, primary screen | HEK293 hcDAF-12 lit1-tk-luc reporter, luminescence; 0% DMSO, 100% Δ7-dafachronic acid | activation, % at 6.8 µM | hit rate 1.4% among 370,000;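 active = activation above the mean of all tested compounds plus 3 SD, cut at about 5.5% in these data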;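 also: 100% = response to 3 µM Δ7-dafachronic acid high control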
ssDAF-12 act: S. stercoralis DAF-12 activation, primary screen; hit rate 1% among 370,000; activation, % at 6.8 µM; AID 652126; HEK293 ssDAF-12/GRIP1 lit1-tk-luc reporter, luminescence; % of 3 µM dafachronic acid response;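 active = activation above the mean over all tested compounds plus 3 SD, cut at about 0.9% in these data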;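 also: 0% = DMSO-only wells and 100% = 3 µM delta7-dafachronic acid wells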
AHR activator: activates the human aryl hydrocarbon receptor; AHR-responsive luciferase reporter cells, luminescence; AID 2796; activation, % at 5 µM; hit rate 2.5% among 320,000; in the data active = activation above about 47%;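 also: 0% = vehicle wells and 100% = reference agonist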
DAX1 inh-1: inhibitors of DAX1 repression of SF-1 activated StAR promoter; inhibition, % at 6.8 µM; AID 652010; HEK293T StAR-luciferase reporter, SF-1/DAX-1 repression relief; hit rate 1.1% among 370,000;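 active = inhibition above the mean over all tested compounds plus 3 SD, cut at about 3.6% in these data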;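 also: 0% = DAX-1 cells with DMSO and 100% = cells lacking DAX-1 with DMSO; higher inhibition means more luminescence from relief of DAX-1 repression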
hgDAF-12 ag: activates the H. glycines DAF-12 receptor ligand-binding domain; AID 687014; HEK293 GAL4-hgDAF12 UAS-luciferase reporter, agonist luminescence; normalized to butyrate control; activation, % at 6.8 µM; hit rate 1.8% among 370,000;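 active = activation above a cutoff set at the mean of all screened compounds plus 3 SD, cut at about 10% in these data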;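 also: 0% = DMSO wells and 100% = sodium butyrate wells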
DAX1 inh-2: inhibitors of human orphan nuclear receptor DAX1 (NR0B1). inhibition, % at 6.75 µM. HEK293 Gal4-DAX1 luciferase reporter, luminescence. P51843. hit rate 0.99% among 340,000. AID 504766;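 active = inhibition above the mean over all tested compounds plus 3 SD, cut at about 4.2% in these data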;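 also: 0% = DAX1-transfected cells with DMSO and 100% = empty-vector control cells with DMSO; inhibition shows as a rise in luminescence from relieved DAX1 repression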
LXR ag: LXR-beta agonism as hcDAF-12 counter-screen; shares compounds with hcDAF12 agonist; HEK293 Gal4-LXR tk-luc reporter, luminescence, 24 h; normalized: DMSO 0%, positive control 100%; activation, % at 6.8 µM; 3,400 tested, under 10 active;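 active = mean percent activation of the reporter above a cutoff set as the average over tested compounds plus their standard deviation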
Target sequence (P55055 whole entry, looked up, the tested form may be a part): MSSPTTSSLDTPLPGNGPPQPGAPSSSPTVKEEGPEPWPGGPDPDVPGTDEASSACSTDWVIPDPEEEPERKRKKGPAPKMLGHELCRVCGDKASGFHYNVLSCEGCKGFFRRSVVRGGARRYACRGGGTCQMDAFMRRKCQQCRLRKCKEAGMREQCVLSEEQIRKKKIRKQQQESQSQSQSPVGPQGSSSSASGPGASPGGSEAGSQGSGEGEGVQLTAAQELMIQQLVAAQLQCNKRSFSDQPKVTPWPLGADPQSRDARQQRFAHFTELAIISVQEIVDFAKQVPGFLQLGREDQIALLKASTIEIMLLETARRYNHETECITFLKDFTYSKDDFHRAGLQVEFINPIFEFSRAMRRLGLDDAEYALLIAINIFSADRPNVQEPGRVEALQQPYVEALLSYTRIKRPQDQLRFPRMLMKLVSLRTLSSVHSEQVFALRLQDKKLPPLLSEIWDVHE
hcDAF12 conf: confirmation of H. contortus DAF-12 agonists; HEK293 hcDAF-12 lit1-tk-luc reporter, luminescence; % of Δ7-dafachronic acid response; activation, % at 6.8 µM; shares compounds with hcDAF12 agonist; hit rate 61% among 3,400;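 active = mean activation across triplicate tests above the threshold derived from the earlier primary screen, cut at about 5.5% in these data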;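 also: 0% = DMSO only wells and 100% = 3 µM Δ7-dafachronic acid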
Numbers without * were called inactive; / = no result given. An excerpt weighted towards active compounds, which were near 5.7% of everything screened.

SMILES	hcDAF12 agonist	ssDAF-12 act	AHR activator	DAX1 inh-1	hgDAF-12 ag	DAX1 inh-2	LXR ag	hcDAF12 conf
C=CC(=O)Nc1sc2c(c1C(N)=O)CCCC2	-2.4	-1.4	-2.3	-0.9	-1.9	-0.7	/	/
CCOC(=O)c1nc2ccccc2nc1C	6.9*	-1.6	27.6	-0.2	-0.5	0.8	-0.3	1.6
O=c1c(-c2ccc(Cl)cc2)c[nH]n1-c1ccccc1	1.2	-1.2	4.4	0.2	3.0	0.9	/	/
COc1ccccc1Nc1nc(-c2cccs2)cs1	8.2*	1.6*	42.8	1.8	10.0	-0.5	1.8	16.0*
COc1ccc(NC(=O)c2cccnc2Nc2ccccc2)cc1	0.2	-1.7	-1.8	-0.9	2.6	0.0	/	/
O=C(N=Nc1c(O)[nH]c2ccccc12)c1cccs1	14.7*	1.9*	39.6	4.4*	20.8*	1.7	1.4	15.0*
Cc1ccccc1N=Nc1c(O)[nH]c2ccccc12	6.6*	2.2*	47.8*	0.3	10.8*	/	1.0	15.9*
CC(=O)c1ccc(N2CCN(C(=O)c3ccc(Cl)c(NC4=NC5CS(=O)(=O)CC5S4)c3)CC2)cc1 (stereo not drawn)	-0.1	-0.8	0.8	-0.3	1.7	0.5	/	/
COc1ccccc1CNC(=O)CSC(=S)N1CCCC1	2.0	-0.9	4.4	-0.5	-0.7	2.0	/	/
COc1ccc(Cl)cc1S(=O)(=O)N1CCCc2ccccc21	-1.0	-0.5	1.6	0.0	-0.3	0.7	/	/
Cc1ccc(NC(=O)Cc2c(Cl)cccc2Cl)cc1S(=O)(=O)N(C)C	11.1*	-1.2	-1.3	-0.6	-2.3	-1.0	-0.1	1.7
COCC(=O)N/N=C\c1cccc(OC)c1OC/C=C/c1ccccc1	-1.5	-1.4	/	-1.5	2.0	-0.1	/	/
O=C(COc1cccnc1[N+](=O)[O-])Nc1cc(S(=O)(=O)N2CCCCC2)ccc1Cl	-0.1	-1.3	-2.0	0.0	-1.1	-0.9	/	/
CCOc1ccc(OCCn2c(SCC(=O)O)nc3ccccc32)cc1	-0.2	-1.1	3.4	-0.9	0.6	0.8	/	/
COc1cccc(/C=N/n2c(N)nc3ccccc32)c1OC	-0.7	-1.9	7.7	1.4	4.5	0.5	/	/
O=C(Nc1nnc(-c2ccccc2)s1)c1ccc(F)cc1	6.7*	-1.1	1.2	-0.2	2.8	0.0	0.2	2.1
Cc1ccc(-c2nnc3n2N=C(c2ccc(Br)cc2)CS3)cc1	-1.3	-1.6	6.5	-0.5	-3.1	0.7	/	/
COC(=O)C(CC(C)C)N(Cc1ccc(Br)cc1)S(=O)(=O)CCl (stereo not drawn)	-2.4	-1.4	/	-1.2	2.9	/	/	/
CCOC(=O)c1cnc(SCc2ccc(C)cc2)nc1N	1.2	-0.4	-8.1	1.4	6.7	0.6	/	/
O=C1C(=Cc2ccco2)C(=O)c2ccccc21	7.3*	-0.5	14.8	1.4	10.2	1.5	0.0	1.6
Cc1cc(NC(=O)CSc2c(C)[nH]c3ccccc23)no1	6.8*	1.1*	6.8	0.6	4.4	1.9	-0.1	0.8
CSc1ccc(/C=C(/NC(=O)c2ccco2)C(=O)N2CCOCC2)cc1	-1.2	-1.0	2.0	-0.3	-1.6	0.7	/	/
C=CCS/C(N)=N\N=C\c1c(O)ccc2ccccc12	14.1*	1.9*	56.2*	3.4	17.0*	4.2	1.1	11.2*
O=C(Cc1ccccc1)N/N=C/c1cc2c(cc1Cl)OCO2	-2.0	-1.3	27.1	-0.7	0.5	0.2	/	/
Cc1cccc(-n2ncc3c(NCCCO)ncnc32)c1	6.6*	0.1	18.9	3.6	12.2*	0.5	0.7	3.5
SMILES	hcDAF12 agonist	ssDAF-12 act	AHR activator	DAX1 inh-1	hgDAF-12 ag	DAX1 inh-2	LXR ag	hcDAF12 conf
Cn1c(=N)n(CC(=O)c2ccc(Br)cc2)c2ccccc21	22.9*	4.4*	55.0*	2.3	16.6*	4.9*	2.6	28.6*
Cc1ccc(-n2nnc(-c3cnc4ccccc4c3)n2)cc1	9.9*	1.6*	24.0	1.7	9.7	5.1*	1.6	13.8*
CN(C)c1ccc(N=Nc2ccccc2Br)cc1	20.1*	1.6*	53.3*	3.0	12.0*	0.2	1.7	18.9*
CN(C)Cc1c(C(=O)Nc2ccccc2)[nH]c2ccccc12	7.1*	0.9	72.2*	1.5	9.4	0.8	-0.3	1.0
O=C(O)c1cc(=O)c2c(Cl)cc(Cl)cc2[nH]1	0.0	-1.2	0.4	-0.1	1.9	0.7	/	/
COCCCNC(=O)C(=O)C1C(=O)Nc2ccccc21 (stereo not drawn)	10.8*	-0.3	40.0	-0.1	0.1	0.3	-0.2	3.0
Cc1cccnc1Nc1nc(-c2ccc(O)cc2)cs1	-0.3	-0.6	5.3	1.8	9.2	1.8	/	/
COc1ccccc1Cc1c(-c2ccc(F)cc2)nc2ccc(Cl)cn12	7.0*	-0.2	/	4.0*	11.0*	/	0.2	1.4
O=C(O)COc1ccccc1/C=N/NC(=O)c1cc2ccccc2cc1O	11.1*	2.7*	58.1*	1.7	10.1	-0.3	-0.1	5.1
CC1ON=C(c2ccccn2)N(Cc2ccc(S(C)(=O)=O)cc2)C1=O (stereo not drawn)	10.3*	-1.6	/	-0.4	1.9	/	0.0	0.2
Cc1csc(NC(=O)C2COc3ccccc3O2)n1 (stereo not drawn)	7.0*	-0.3	8.0	2.8	7.0	-1.8	0.7	4.6
Brc1ccc(-c2noc3c2-c2nc(-c4ccccc4)sc2CC3)cc1	-0.2	-1.0	9.6	0.8	0.8	-0.3	/	/
COc1ccccc1C(=O)NNC(=O)c1ccc(F)cc1	9.3*	-0.1	28.2	1.6	10.0	1.3	0.7	6.8*
C=CCN=C1NC(c2cccc(Cl)c2)C(C(=O)OC)=C(C)N1Cc1cccc(C(F)(F)F)c1 (stereo not drawn)	-0.1	-1.0	/	-1.3	1.4	/	/	/
CN(C)C(=S)N=Nc1[nH]c2ccccc2c1O	7.3*	1.4*	63.9*	1.3	12.7*	/	0.1	3.3
COc1ccc(-n2ncc3c(N4CCCCC4)ncnc32)cc1	/	/	-9.5	/	/	-4.6	/	/
